Source: PubChem BioAssay (NCATS)
Inconclusive results are not listed. The source made the active and inactive calls. Unless noted, calls follow the shape of the full dose curve.

Assays:
[1] = qHTS for Inhibitors of the Functional Ribonucleoprotein Complex (vRNP) of Lassa (LASV) Arenavirus: LASV Primary Screen - GLuc reporter signal (AID 1347082; calls by dose curve; tested in HEK293 reporter line; also: nearly all actives have a fitted effect of over 60% in size)
[2] = qHTS for Inhibitors of the Functional Ribonucleoprotein Complex (vRNP) of Lassa (LASV) Arenavirus: Viability assay - alamar blue signal for LASV Primary Screen (AID 1347083; calls by dose curve; tested in HEK293 reporter line; also: nearly all actives have a fitted effect of over 80% in size)
[3] = qHTS for Inhibitors of the Functional Ribonucleoprotein Complex (vRNP) of Lymphocytic Choriomeningitis Arenaviruses (LCMV): Viability assay - alamar blue signal for LCMV Primary Screen (AID 1347085; calls by dose curve; tested in HEK293 reporter line; also: nearly all actives have a fitted effect of over 80% in size)
[4] = target: Nucleoprotein (Lymphocytic choriomeningitis virus (strain Armstrong)) (UniProt P09992); experiment: qHTS for Inhibitors of the Functional Ribonucleoprotein Complex (vRNP) of Lymphocytic Choriomeningitis Arenaviruses (LCMV): LCMV Primary Screen - GLuc reporter signal (AID 1347086); also: nearly all actives have a fitted effect of over 70% in size

Measured: Potency
Also: series mostly up to about 57 µM.

Nucleoprotein (Lymphocytic choriomeningitis virus (strain Armstrong)), sequence (P09992 whole entry, looked up): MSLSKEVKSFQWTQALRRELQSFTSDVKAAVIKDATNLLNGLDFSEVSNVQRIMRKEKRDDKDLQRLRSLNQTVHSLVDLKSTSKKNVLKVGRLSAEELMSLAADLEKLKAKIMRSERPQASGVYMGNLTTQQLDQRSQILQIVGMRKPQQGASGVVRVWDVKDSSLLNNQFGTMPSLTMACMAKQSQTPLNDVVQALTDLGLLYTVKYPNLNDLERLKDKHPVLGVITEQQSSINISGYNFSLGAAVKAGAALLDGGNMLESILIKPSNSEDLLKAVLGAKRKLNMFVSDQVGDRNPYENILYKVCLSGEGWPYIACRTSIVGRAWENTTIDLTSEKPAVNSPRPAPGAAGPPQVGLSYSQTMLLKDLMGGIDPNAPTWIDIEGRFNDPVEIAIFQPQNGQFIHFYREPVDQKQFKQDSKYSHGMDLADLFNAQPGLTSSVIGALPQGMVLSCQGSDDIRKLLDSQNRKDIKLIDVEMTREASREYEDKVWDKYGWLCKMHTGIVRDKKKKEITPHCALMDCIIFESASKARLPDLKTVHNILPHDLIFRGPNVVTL

CC(N=C(NC#N)Nc1ccncc1)C(C)(C)C (stereo unspecified)
inactive: all assays above

CN=C(N)NC(=O)Nc1c(C)cccc1C
inactive: all assays above

CC(C)(Sc1cc(C(C)(C)C)c(O)c(C(C)(C)C)c1)Sc1cc(C(C)(C)C)c(O)c(C(C)(C)C)c1
inactive: all assays above

Cc1onc(-c2ccccc2)c1-c1ccc(S(N)(=O)=O)cc1
inactive: all assays above

O=C1CC2(CCCC2)CC(=O)N1
inactive: all assays above

OCCc1ccccc1
inactive: all assays above

c1ccc2sc(SSc3nc4ccccc4s3)nc2c1
inactive: all assays above

Nc1ccn(C[C@@H](CO)OCP(=O)(O)O)c(=O)n1
inactive: all assays above

Nc1ccc(O)cc1
inactive: all assays above

O=c1[nH]c(=O)n([C@H]2C[C@H](O)[C@@H](CO)O2)cc1Br
inactive: all assays above

OC[C@H]1O[C@@H]2O[C@H]3[C@H](O)[C@@H](O)[C@@H](O[C@H]4[C@H](O)[C@@H](O)[C@@H](O[C@H]5[C@H](O)[C@@H](O)[C@@H](O[C@H]6[C@H](O)[C@@H](O)[C@@H](O[C@H]7[C@H](O)[C@@H](O)[C@@H](O[C@H]8[C@H](O)[C@@H](O)[C@@H](O[C@H]1[C@H](O)[C@H]2O)O[C@@H]8CO)O[C@@H]7CO)O[C@@H]6CO)O[C@@H]5CO)O[C@@H]4CO)O[C@@H]3CO
inactive: all assays above

CCCC(=O)O[C@]1(C(=O)COC(=O)CC)CC[C@H]2[C@@H]3CCC4=CC(=O)CC[C@]4(C)[C@H]3[C@@H](O)C[C@@]21C
inactive: all assays above

CC(CCc1ccc2c(c1)OCO2)NN (stereo unspecified)
inactive: all assays above

O=C1CCCc2c(O)cccc21
inactive: all assays above

CC(CN(C)C)C(C)(O)Cc1ccc(Cl)cc1 (stereo unspecified)
inactive: all assays above

CCN(Cc1ccncc1)C(=O)C(CO)c1ccccc1 (stereo unspecified)
inactive: all assays above

CC(=O)Nc1ccc(S(=O)(=O)Nc2cc(C)on2)cc1
inactive: all assays above

CN1CCN(C(=O)C2CCCCC2)CC1
inactive: all assays above

N#CC1(c2ccc(F)cc2)CCC(=O)CC1
inactive: all assays above

COc1cc(C)c(Cc2cnc(N)nc2N)cc1OC
inactive: all assays above

Clc1cccc(Cl)c1NC1=NCCN1
inactive: all assays above

Oc1cccc(O)c1
inactive: all assays above

O=C1OC2(c3ccccc31)c1cc(Br)c(O)c(Br)c1Oc1c2cc(Br)c(O)c1Br
inactive: all assays above

NS(=O)(=O)c1ccc(Cl)c(S(N)(=O)=O)c1
inactive: all assays above

Cc1nc2ccccn2c(=O)c1CCN1CCC(C(=O)c2ccc(F)cc2)CC1
inactive: all assays above

O=C(O)[C@@H](O)[C@H](O)[C@H](O)[C@@H](O)C(=O)O
inactive: all assays above

OC[C@H]1O[C@H](O[C@]2(CCl)O[C@H](CCl)[C@@H](O)[C@@H]2O)[C@H](O)[C@@H](O)[C@H]1Cl
inactive: all assays above

CCCCC(O)/C=C(C)/C=C/C=C/C(=O)N1CCCC1=O (stereo unspecified)
inactive: all assays above

CC(=O)Nc1ncc([N+](=O)[O-])s1
inactive: all assays above

CC(=O)Oc1cccc(O)c1
inactive: all assays above

COC(=O)/C=C\C(=O)OC
inactive: all assays above

O=C(C1CCCCC1)N1CC(=O)N2CCCc3ccccc3C2C1 (stereo unspecified)
inactive: all assays above

C=CCc1ccc(O)c(OC)c1
inactive: all assays above

CC(C)Cn1cnc2c(N)nc3ccccc3c21
inactive: all assays above
